SMILES strings stand for the structures.

Some test systems named below: ERN1; FER; FES; FGFR1; FGFR2; FGFR3; FGFR4; FGR.
Common to all, as to conditions: concentration: 1 μM, replicates: in singlicate; n = 1
For the next test, the system named is T1, ERK8.
T1 construct: gene MAPK15

In another test the test system is T2, FAK.
T2 construct: gene PTK2
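Also: KINOMEscan kinase panel screen.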

As to `COC(=O)C(NC(=O)NC1CCN(c2ccnc(Nc3ccc(F)cc3)n2)C1)c1ccccc1` (stereo not shown) [GSK1379712], the “%Inh” value in the test with ERK8 worked out at 0%; in the test with ERN1 it was 4%; with FAK, 0%; in the test with FER it was 19%; in the test with FES it was 0%; in the test on FGFR1, 0%. Further, the “%Inh” value in the test with FGFR2 turned out to be 0%; in the test with FGFR3, 7%; in the test on FGFR4, 19%; with FGR, 8%.
Take `CN1c2ccc(-c3ccc(C(N)=O)cc3)cc2-c2[nH]ncc2S1(=O)=O`: the “%Inh” value in the test with ERK8 was determined as 17%; in the test on ERN1, 0%; with FER it was 8%; in the test with FES it was 11%; with FGFR1, 5%; in the test on FGFR2, 0%. In addition, the figures for the “%Inh” value in the test with FGFR3, with FGFR4 and with FGR were 0%, 0% and 20%, respectively.
For `COC(=O)c1cccc(NC(=O)NC2CCN(c3ccnc(Nc4ccc(OC)cc4)n3)C2)c1` (stereo not shown) [GSK1379746], the “%Inh” value in the test on ERK8 came out at 0%; with ERN1, 5%; in the test on FAK, 0%; in the test with FER it was 13%; in the test with FES, 0%; in the test with FGFR1 it was 0%. Further, the “%Inh” value with FGFR2 turned out to be 0%; in the test on FGFR3 it was 0%; with FGFR4 it was 4%; in the test with FGR, 11%.
On to `COc1ccc(CSc2nnc(-c3ccc4ncsc4c3)o2)cc1C(F)(F)F`, for which the “%Inh” value with ERK8 stood at 57%; in the test with ERN1 it was 0%; with FAK, 0%; with FER, 0%; with FES, 14%; in the test on FGFR1, 5%. Besides, the “%Inh” value with FGFR2 turned out to be 0%; in the test with FGFR3 it was 0%; in the test with FGFR4 it was 0%; in the test on FGR it was 27%.
For the compound `CNc1cc(-c2ccc3c(N)n[nH]c3c2)nc(N)n1` [GSK2224810], the “%Inh” value with ERK8 came to 0%; with ERN1 it was 0%; in the test on FAK, 0%; with FER, 19%; in the test on FES, 9%; in the test on FGFR1 it was 0%. Moreover, the “%Inh” value in the test with FGFR2 was found to be 0%; in the test on FGFR3 it was 28%; in the test with FGFR4, 7%; with FGR it was 24%.

Values taken from paper PMC5540273 (PLoS ONE, 2017).
